Source: paper PMC7862700, “An all-to-all approach to the identification of sequence-specific readers for epigenetic DNA modifications on cytosine”

Tests used:
Experiment in all cases: DAPPL (digital affinity profiling via proximity ligation, sequencing); 10 mM Tris-HCl pH 7.5, 50 mM NaCl, 1 mM DTT, 4% glycerol, room temperature, 30 min; GST-TFs on glutathione beads, 16-mer random dsDNA library, 0.1% formaldehyde crosslink after washing; high values mean tight binding
Conditions in all cases: protein: recombinant; tags: N-terminal GST; dsDNA, one strand shown
ERG = target: T1, ERG (Homo sapiens, UniProt P11308 1-479)
T1 sequence: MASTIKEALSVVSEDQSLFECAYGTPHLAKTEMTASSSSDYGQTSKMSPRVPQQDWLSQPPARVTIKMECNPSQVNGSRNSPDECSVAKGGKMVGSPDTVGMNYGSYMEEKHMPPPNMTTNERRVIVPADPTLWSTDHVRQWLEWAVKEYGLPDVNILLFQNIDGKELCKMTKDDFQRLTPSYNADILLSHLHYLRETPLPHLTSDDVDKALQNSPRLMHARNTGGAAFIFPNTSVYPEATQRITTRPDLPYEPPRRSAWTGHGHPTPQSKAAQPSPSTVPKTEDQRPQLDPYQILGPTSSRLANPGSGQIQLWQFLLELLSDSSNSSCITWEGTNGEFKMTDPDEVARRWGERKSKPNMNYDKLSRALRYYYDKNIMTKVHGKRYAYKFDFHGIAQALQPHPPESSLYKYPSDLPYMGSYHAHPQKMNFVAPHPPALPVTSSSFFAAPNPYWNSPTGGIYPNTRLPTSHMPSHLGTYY
Outline: (§1)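 After expression in yeast as GST fusions, human transcription factors were bound to glutathione beads, DNA-barcoded and mixed with a tag-only sample. The pools were incubated with 200 nmole of a 16-mer random double-stranded DNA library in Tris/NaCl/DTT/glycerol buffer (30 min, room temperature), washed and crosslinked with 0.1% formaldehyde. Proximity ligation with BsaI/T4 ligase ran for 1 h at 37 °C, before PCR amplification and sequencing on an Illumina NextSeq500. Binding signal is a hexamer's read frequency for a factor divided by its frequency for the tag-only sample.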

EHF = target: T2, EHF (Homo sapiens, UniProt Q9NZC4 1-300)
T2 sequence: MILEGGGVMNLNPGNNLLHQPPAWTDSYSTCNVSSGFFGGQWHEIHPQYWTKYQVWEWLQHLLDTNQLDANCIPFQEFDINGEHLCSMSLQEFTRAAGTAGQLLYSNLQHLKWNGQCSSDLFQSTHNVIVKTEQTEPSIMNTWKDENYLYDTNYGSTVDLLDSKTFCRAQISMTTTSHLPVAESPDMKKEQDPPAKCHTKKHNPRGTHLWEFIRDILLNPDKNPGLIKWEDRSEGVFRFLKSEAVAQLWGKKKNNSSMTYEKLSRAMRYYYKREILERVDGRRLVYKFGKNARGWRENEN
Outline: as §1

SPIB = SPIB (Homo sapiens, UniProt Q01892 1-262)
Chain of SPIB (Q01892 whole entry): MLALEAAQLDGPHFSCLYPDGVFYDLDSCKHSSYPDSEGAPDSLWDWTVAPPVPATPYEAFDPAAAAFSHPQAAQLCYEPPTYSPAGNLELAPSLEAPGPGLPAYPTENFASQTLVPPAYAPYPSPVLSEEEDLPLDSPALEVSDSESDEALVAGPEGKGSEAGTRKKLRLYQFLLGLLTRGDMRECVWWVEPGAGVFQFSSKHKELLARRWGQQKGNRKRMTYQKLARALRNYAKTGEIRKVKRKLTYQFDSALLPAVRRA
Outline: as §1

ETV5 = ETV5 (Homo sapiens, UniProt P41161 1-510)
Chain of ETV5 (P41161 whole entry): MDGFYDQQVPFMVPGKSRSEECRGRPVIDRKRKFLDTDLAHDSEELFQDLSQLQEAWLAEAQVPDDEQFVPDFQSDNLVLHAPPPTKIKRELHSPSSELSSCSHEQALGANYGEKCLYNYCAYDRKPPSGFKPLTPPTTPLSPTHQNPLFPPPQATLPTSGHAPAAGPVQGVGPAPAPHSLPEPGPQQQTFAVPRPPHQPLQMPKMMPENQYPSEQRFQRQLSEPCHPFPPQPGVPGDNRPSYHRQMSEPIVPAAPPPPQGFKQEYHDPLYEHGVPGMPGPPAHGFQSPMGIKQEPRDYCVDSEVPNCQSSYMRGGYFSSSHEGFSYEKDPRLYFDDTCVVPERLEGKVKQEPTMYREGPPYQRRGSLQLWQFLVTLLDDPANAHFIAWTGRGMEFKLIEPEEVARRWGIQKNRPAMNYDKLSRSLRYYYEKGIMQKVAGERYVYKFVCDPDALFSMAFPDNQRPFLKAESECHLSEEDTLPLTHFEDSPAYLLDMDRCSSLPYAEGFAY
Outline: as §1

ETV1 = ETV1 (Homo sapiens, UniProt P50549 1-477)
Chain of ETV1 (P50549 whole entry): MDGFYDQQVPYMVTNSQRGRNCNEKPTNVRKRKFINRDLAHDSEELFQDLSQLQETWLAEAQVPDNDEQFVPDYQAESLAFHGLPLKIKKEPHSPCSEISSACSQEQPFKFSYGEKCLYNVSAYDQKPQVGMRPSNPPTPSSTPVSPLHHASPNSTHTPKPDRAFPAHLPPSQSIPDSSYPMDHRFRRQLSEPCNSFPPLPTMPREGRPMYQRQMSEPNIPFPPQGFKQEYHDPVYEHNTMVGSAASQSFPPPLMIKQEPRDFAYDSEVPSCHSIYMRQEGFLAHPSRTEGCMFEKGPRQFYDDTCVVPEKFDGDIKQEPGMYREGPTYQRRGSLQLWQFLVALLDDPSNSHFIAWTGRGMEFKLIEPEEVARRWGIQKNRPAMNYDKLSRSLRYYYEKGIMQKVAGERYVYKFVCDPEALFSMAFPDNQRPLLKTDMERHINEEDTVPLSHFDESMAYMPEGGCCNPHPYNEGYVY
Outline: as §1

SPDEF = target: T3, SPDEF (Homo sapiens, UniProt O95238 1-335)
T3 sequence: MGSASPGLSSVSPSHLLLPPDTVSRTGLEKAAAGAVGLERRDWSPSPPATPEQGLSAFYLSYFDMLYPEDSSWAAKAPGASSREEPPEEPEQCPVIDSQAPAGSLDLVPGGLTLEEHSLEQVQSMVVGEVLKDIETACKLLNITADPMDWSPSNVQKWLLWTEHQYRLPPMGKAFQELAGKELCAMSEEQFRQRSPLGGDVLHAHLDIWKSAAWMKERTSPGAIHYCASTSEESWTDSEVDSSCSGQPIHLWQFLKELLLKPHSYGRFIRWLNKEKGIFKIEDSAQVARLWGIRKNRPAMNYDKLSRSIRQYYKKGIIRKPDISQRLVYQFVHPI
Outline: as §1

ETV3 = target: T4, ETV3 (Homo sapiens, UniProt P41162-2 1-143)
T4 sequence: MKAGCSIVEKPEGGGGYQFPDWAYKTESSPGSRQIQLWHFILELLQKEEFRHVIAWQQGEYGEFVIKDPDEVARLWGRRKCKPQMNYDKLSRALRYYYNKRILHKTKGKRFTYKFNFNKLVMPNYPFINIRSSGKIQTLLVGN
Outline: as §1

GABPA = target: T5, GABPA (Homo sapiens, UniProt Q06546 1-454)
T5 sequence: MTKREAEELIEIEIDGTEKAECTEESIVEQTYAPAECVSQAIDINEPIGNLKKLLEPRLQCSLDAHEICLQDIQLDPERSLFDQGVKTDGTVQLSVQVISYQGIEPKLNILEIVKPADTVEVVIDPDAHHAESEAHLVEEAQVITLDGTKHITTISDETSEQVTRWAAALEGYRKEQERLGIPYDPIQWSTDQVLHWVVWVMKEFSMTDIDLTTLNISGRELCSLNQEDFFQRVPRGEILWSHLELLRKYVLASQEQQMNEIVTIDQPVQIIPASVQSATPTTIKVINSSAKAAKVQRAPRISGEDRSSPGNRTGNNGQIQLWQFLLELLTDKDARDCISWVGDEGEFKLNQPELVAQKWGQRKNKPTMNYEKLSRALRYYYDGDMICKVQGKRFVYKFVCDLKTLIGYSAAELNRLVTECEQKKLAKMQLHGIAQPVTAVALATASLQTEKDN
Outline: as §1

ELK4 = target: T6, ELK4 (Homo sapiens, UniProt P28324-2 1-405)
T6 sequence: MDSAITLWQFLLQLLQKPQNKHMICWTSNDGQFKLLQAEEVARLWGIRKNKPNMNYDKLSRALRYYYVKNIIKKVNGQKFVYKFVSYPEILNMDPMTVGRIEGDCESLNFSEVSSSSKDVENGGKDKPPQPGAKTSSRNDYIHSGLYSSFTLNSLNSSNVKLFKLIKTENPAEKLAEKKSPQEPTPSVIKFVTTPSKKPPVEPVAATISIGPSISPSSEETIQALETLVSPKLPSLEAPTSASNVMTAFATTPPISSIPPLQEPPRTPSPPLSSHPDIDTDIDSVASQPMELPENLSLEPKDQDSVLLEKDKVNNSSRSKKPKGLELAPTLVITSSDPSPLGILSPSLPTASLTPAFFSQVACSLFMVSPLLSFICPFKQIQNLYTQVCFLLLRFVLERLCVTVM
Outline: as §1

ETV7 = target: T7, ETV7 (Homo sapiens, UniProt Q9Y603 1-341)
T7 sequence: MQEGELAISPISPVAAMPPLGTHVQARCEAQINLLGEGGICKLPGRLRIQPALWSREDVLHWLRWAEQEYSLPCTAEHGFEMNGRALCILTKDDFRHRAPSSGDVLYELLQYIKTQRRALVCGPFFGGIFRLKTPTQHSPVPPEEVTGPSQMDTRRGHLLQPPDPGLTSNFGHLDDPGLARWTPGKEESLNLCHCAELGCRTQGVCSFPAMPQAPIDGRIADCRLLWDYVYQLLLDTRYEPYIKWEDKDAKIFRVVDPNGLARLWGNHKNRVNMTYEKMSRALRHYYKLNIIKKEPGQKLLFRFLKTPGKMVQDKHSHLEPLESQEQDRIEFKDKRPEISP
Outline: as §1

ELK1 = target: T8, ELK1 (Homo sapiens, UniProt P19419 1-428)
T8 sequence: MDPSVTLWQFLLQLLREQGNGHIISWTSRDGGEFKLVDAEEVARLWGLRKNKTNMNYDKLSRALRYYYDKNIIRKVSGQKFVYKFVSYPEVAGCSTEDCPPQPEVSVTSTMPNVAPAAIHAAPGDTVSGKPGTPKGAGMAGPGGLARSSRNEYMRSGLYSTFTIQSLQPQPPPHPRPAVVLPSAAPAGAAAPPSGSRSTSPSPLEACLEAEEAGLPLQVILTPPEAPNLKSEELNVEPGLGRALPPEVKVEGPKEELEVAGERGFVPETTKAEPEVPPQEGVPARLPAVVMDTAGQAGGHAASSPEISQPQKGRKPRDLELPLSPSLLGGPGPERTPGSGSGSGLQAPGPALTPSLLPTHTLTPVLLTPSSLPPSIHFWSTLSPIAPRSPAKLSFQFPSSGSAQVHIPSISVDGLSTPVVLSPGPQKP
Outline: as §1

ELF1 = ELF1 (Homo sapiens, UniProt P32519 1-619)
Chain of ELF1 (P32519 whole entry): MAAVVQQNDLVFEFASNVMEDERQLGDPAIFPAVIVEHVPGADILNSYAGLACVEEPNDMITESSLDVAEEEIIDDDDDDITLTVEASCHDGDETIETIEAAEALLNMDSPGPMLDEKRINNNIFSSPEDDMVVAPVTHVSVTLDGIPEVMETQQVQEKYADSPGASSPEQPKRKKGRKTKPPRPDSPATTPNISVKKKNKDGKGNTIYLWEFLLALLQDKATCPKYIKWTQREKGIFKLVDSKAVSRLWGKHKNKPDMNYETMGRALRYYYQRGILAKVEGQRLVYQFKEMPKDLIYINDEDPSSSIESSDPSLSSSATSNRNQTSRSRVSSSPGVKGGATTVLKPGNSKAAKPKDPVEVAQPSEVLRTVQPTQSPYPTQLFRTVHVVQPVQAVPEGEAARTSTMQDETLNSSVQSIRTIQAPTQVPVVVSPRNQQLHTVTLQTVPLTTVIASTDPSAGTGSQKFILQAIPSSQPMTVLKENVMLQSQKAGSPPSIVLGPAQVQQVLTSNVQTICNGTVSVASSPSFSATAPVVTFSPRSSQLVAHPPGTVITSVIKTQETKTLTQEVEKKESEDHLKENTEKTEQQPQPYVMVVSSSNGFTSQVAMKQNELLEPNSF
Outline: as §1

ELF3 = target: T9, ELF3 (Homo sapiens, UniProt P78545 1-371)
T9 sequence: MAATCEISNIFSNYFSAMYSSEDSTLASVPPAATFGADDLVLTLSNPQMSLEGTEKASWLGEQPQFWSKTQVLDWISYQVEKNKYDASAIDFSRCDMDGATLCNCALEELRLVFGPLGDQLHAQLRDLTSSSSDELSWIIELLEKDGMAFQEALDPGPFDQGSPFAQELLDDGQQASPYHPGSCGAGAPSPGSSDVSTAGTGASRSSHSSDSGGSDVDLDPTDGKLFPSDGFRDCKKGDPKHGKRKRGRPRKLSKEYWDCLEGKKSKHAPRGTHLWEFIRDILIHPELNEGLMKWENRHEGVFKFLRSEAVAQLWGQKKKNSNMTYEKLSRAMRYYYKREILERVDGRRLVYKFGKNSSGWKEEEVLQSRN
Outline: as §1

ERF = target: T10, ERF (Homo sapiens, UniProt P50548 1-548)
T10 sequence: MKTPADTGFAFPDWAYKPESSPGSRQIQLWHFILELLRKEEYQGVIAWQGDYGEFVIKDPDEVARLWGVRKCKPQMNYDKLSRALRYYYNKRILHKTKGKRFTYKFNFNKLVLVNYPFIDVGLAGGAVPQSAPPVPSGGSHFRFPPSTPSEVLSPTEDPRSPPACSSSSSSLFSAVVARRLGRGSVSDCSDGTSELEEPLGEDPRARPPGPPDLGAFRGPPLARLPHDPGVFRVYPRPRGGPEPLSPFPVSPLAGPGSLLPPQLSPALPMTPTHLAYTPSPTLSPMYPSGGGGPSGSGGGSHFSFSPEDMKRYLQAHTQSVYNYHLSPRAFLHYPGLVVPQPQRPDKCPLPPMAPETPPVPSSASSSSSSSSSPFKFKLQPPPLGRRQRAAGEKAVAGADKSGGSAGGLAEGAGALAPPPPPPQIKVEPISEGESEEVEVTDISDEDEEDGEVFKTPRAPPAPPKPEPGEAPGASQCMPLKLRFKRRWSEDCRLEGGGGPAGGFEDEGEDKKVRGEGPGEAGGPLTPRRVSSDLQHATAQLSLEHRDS
Outline: as §1

ETS2 = target: T11, ETS2 (Homo sapiens, UniProt P15036 1-469)
T11 sequence: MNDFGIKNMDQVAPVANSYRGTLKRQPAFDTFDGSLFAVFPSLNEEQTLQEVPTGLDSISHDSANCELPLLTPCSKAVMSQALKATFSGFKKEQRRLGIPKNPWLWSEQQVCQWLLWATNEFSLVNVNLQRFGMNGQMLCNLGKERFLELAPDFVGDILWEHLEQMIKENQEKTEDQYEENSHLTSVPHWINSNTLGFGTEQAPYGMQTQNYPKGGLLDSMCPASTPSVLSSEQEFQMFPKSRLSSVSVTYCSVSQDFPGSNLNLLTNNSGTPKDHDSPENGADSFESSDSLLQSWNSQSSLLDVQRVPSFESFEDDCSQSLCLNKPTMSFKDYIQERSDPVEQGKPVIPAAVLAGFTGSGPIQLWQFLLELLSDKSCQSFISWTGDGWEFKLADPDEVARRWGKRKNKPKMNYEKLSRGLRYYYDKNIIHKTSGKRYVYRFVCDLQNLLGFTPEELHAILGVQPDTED
Outline: as §1

GGATAC
binding signal (ERG): 1.09 fold enrichment (6-mer frequency, TF over GST control)
binding signal (EHF): 1.01 fold enrichment (6-mer frequency, TF over GST control)
binding signal (SPIB): 1 fold enrichment (6-mer frequency, TF over GST control)
binding signal (ETV5): 1.01 fold enrichment (6-mer frequency, TF over GST control)
binding signal (ETV1): 1.06 fold enrichment (6-mer frequency, TF over GST control)
binding signal (SPDEF): 1.43 fold enrichment (6-mer frequency, TF over GST control)
binding signal (ETV3): 1 fold enrichment (6-mer frequency, TF over GST control)

GTTGGT
binding signal (GABPA): 1.04 fold enrichment (6-mer frequency, TF over GST control)
binding signal (ETV5): 1.01 fold enrichment (6-mer frequency, TF over GST control)
binding signal (ELK4): 1.09 fold enrichment (6-mer frequency, TF over GST control)
binding signal (ETV7): 1.02 fold enrichment (6-mer frequency, TF over GST control)

CATAGT
binding signal (ELK1): 1.03 fold enrichment (6-mer frequency, TF over GST control)
binding signal (ELF1): 1.01 fold enrichment (6-mer frequency, TF over GST control)
binding signal (ETV5): 1.01 fold enrichment (6-mer frequency, TF over GST control)
binding signal (ELK4): 1.14 fold enrichment (6-mer frequency, TF over GST control)
binding signal (ELF3): 1.07 fold enrichment (6-mer frequency, TF over GST control)
binding signal (ERF): 1.13 fold enrichment (6-mer frequency, TF over GST control)
binding signal (ETS2): 1.03 fold enrichment (6-mer frequency, TF over GST control)
binding signal (ETV7): 1.11 fold enrichment (6-mer frequency, TF over GST control)
